# Active and inactive are the calls of the source. How the source made its calls: active means hit-call score of the fitted dose curve at least 0.9, where 1 is the maximum; inactive means score below 0.9.
# Read-out: ABC Transporter (ABCC3), ABCC3 (gene 8714)
# Assay: LTEA_HepaRG_ABCC3: Life Technologies and Expression Analysis (LTEA) Assay for ABC Transporter (ABCC3) using HepaRG (AID 2283462)
# Settings: mRNA level, 48 h; actives raise or lower the signal
# Method: LTEA_HepaRG is a cell based, multiplexed-readout assay that uses HepaRG, a human liver cell line, with measurements taken at 48 hours after chemical dosing on a 96-well plate.LTEA_HepaRG_ABCC3 is one of 102 assay component(s) measured in the LTEA HepaRG cell culture assay. It is a marker of NR mediated transport.Data from the assay component LTEA_HepaRG_ABCC3 was analyzed into 1 endpoint. This assay endpoint, LTEA_HepaRG_ABCC3, was analyzed with bidirectional fitting relative to DMSO as the negative control and baseline of activity. Using a type of inducible reporter, measures of mRNA induction for gain or loss-of-signal activity can be used to understand regulation of transcription factor activity. To generalize the intended target to other relatable targets, this assay endpoint is annotated to the transporter intended target family, where the subfamily is ABC transporter.
# A total of 1060 chemcials from the ToxCast library were tested in eight-point concentration-response experiments. Cell culture and cytotoxicity assays were conducted at Thermo Fisher Scientific's Custom Services facility (Madison, WI). A single lot of human HepaRG cells (Thermo Fisher Scientific, Frederick, MD) was used for the cell culture experiments. 96-well format collagen type I coated plates of human HepaRG cells were prepared using established methods. Briefly, cryopreserved HepaRG cells were thawed, plated at a density of approximately 100,000 cells/well in HepaRG Thaw, Plate, and General Purpose media (HPRG770, Thermo Fisher Scientific), and incubated for 48 hours. 0.5% DMSO was selected as vehicle control to balance the requisite need of DMSO in HepaRG cultures to maintain differentiation (for example, baseline metabolism, proportions of hepatocytes vs. cholangiocytes), while enabling further hepatic receptor pathway activation (for example, PXR and CAR) in response to chemical exposure. 48 hours after plating, the culture medium was replaced with HepaRG Serum-Free Incudtion Media. Cells were exposed to each test chemical in duplicate and maintained in CO2 incubators for another 48 hours. Chemical plates were thawed to room temperature and 200x concentrations of treatment groups were prepared. 8-point conentration-reponse curves were made with the highest exposure at 100 uM, followed by half-log dilutions, all in 0.5% DMSO. Each test plate contained variouse controls, induction positive controls (1mM phenobarbital), cytotoxicity positive controls ([…] aflatoxin B1), vehicle controls (0.5% DMSO), and total lysis controls (0.5% DMSO). Cell morphology images were taken using an Essen IncuCyte FLR automated microscope, with six 96-well plates imaged in about 24 minutes. Images were captured and exported and JPEG files. Spent culture media was transfered to black-well plates for the LDH assay, and remaining media was sorted at -80 C for later use. Cells were treated with RLT buffer and frozen until shipped for gene expression analysis. Total RNA was isolated from the cell suspension in 75 uL of Buffer RLT (Qiagen, Germantown, MD 20874) by Quintiles/Expression Analysis (Durham, NC) using a custom isolation procedure. Total RNA from each plate well was transferred to a preamplification plate. Fluidigm's 96.96 Dynamic ArrayTM (Fluidigm, Amsterdam, the Netherlands) technology was used for gene expression analyses by quantitative reverse transcription polymerase chain reaction (qRT-PCR, performed by Quintiles/Expression Analysis, Durham, NC)89. Standard TaqManTM Assays (Applied Biosystems/ThermoFisher Scientific, Foster City, CA) were used to assess the expression of 93 genes selected based on their selectivity and sensitivity to important hepatic receptors known to be modulated by environmental chemicals; importance in human hepatocyte functionality; and hepatotoxicity. […]
SMILES,outcome,AC50
NCC1(Cc2noc(=O)[nH]2)CCCCC1,inactive,
O=c1[nH]cc(F)c(=O)[nH]1,inactive,
FC(F)(F)C(F)(F)C(F)(F)C(F)(F)C(F)(F)C(F)(F)CCI,inactive,
COc1ccc(S(=O)(=O)N2C(=O)[C@@](c3ccccc3OC)(N3C[C@H](O)C[C@H]3C(=O)N(C)C)c3cc(Cl)ccc32)c(OC)c1,,50 µM (active)
CCOC(=O)C(C)(C)Oc1ccc(Cl)cc1,inactive,
Cc1cccc([N+](=O)[O-])c1C,inactive,
CNCc1cc(F)ccc1Oc1ccc(Cl)c(Cl)c1,inactive,
CC(=O)OCCOCCOCCOC(C)=O,inactive,
CC(C)(C)c1cc(O)c(C(C)(C)C)cc1O,,73.6 µM (active)
CC(=O)C(C)=CC1C(C)=CCCC1(C)C (stereo not given),inactive,
Nc1ccccc1N,,71.9 µM (active)
CCOC(=O)CCC(=O)OCC,inactive,
O=C(OCCCCCOC(=O)c1ccccc1)c1ccccc1,,12.7 µM (active)
COc1cc(S(=O)(=O)O)c(C)cc1N=Nc1c(O)ccc2cc(S(=O)(=O)O)ccc12,inactive,
Cc1cc(NC(=O)C(=O)O)cc(C)c1Oc1ccc(O)c2c1CCC2,inactive,
O=C(N[C@@H](Cc1ccccc1)[C@@H](O)C(=O)N1C[C@@H](O)[C@@H](O)C1)c1cc2cc(Cl)ccc2[nH]1,inactive,
CCCCCCCCCCC,inactive,
CC(C)c1ccc(C(=O)N=C(N)N)cc1S(C)(=O)=O,inactive,
CN1CCN(Cc2cc(-c3ccc4[nH]c(=O)oc4c3)co2)[C@@H](c2ccc(F)cc2)C1,,78 µM (active)
CCCCCCCCCCCCCCCC,inactive,

SMILES,outcome,AC50
c1cc(-c2ccncc2)ccn1,inactive,
OC[C@@H](O)[C@@H](O)[C@H](O)[C@H](O)CO,inactive,
COc1ccc(C)cc1N,inactive,
CCCCCCCCCCCCCO,inactive,
CC1=C(/C=C/C(C)=C/C=C/C(C)=C/CO)C(C)(C)CCC1,inactive,
Cc1cc(=O)[nH]c(=S)[nH]1,inactive,
CN[C@H]1CC[C@@H](c2ccc(Cl)c(Cl)c2)c2ccc(S(N)(=O)=O)cc21,,12.6 µM (active)
O=c1c(O)c(-c2ccc(O)c(O)c2)oc2cc(O)cc(O)c12,inactive,
CCCCCCOCCO,inactive,
CC=Cc1ccc(O)c(OC)c1,inactive,
Cc1ccc(C)c(C)c1,inactive,
COc1ccc2c(c1)c(CC(=O)O)c(C)n2C(=O)c1ccc(Cl)cc1,inactive,
Cc1nc(C)nc(N2C[C@@H](C)N(c3ccnc([C@@H](C)O)n3)[C@@H](C)C2)n1,inactive,
NC(=O)Cn1c(=O)cc(CCN2CCN(c3nccc4sccc34)CC2)c2ccc(F)cc21,,78.1 µM (active)
COC(=O)c1ccc(O)cc1,inactive,
Cc1oc(-c2ccccc2)nc1CCOc1cccc2c1ccn2CCC(=O)O,inactive,
O=C(O)CCCCC(=O)O,inactive,
CCCCC(CC)COC(=O)CC(C(=O)OCC(CC)CCCC)S(=O)(=O)O (stereo not given),inactive,
Cc1nc(-c2ccc3c(c2)CCN(CCC2CCC(NC(=O)/C=C/c4ccc(F)cc4)CC2)CC3)no1 (stereo not given),inactive,
CCCCc1ccc2c(n1)[C@@H](c1ccc(OC)cc1C[C@H](C)C(=O)O)[C@H](C(=O)O)[C@H]2c1ccc2c(c1)OCO2,inactive,

# — PubChem BioAssay (EPA / NIEHS)
